The text below walks through data of PubChem BioAssay (NCI).

Molecules are shown by their SMILES. Compounds without any hit were thinned out: in the full panel of roughly 79,000, 15% have a hit. Values without a mark were called inactive. The source made the active and inactive calls. Cut-off read from the data, not from the text of the source: active = growth inhibition above about 70%; inactive = the rest.

Test [1] can be described thus: NCI Yeast Anticancer Drug Screen. Data for the rad50 strain (AID 155).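 Note: 0% = growth of vehicle-only cultures of the same strain.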 Conditions: S. cerevisiae rad50 strain growth inhibition, stronger effect = higher value. The method in brief:
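Cells are treated with compound, grown, and their growth is then scored against vehicle-only cultures of the same repair-deficient yeast strain.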

Test [2] is described as follows: NCI Yeast Anticancer Drug Screen. Data for the mec2-1 strain (AID 157). To be noted: S. cerevisiae mec2-1 strain, stronger effect = higher value. Put shortly: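 Test agents were screened against the mec2-1 yeast strain, with defined DNA repair or cell cycle alteration. Growth was scored as inhibition against vehicle-only controls.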
A short description of test [3]: NCI Yeast Anticancer Drug Screen. Data for the sgs1 mgt1 strain (AID 161).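 Note: 0% = growth of cultures given vehicle only.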 To be noted: S. cerevisiae sgs1 mgt1 strain, stronger effect = higher value. The method in brief:
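Read-out: growth inhibition vs vehicle controls. Cells: mutant yeast strain deficient in DNA damage repair.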

The nature of test [4]: NCI Yeast Anticancer Drug Screen. Data for the cln2 rad14 strain (AID 165).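 Note: 0% = growth equal to vehicle treated cultures.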 To be noted: S. cerevisiae cln2 rad14 strain, stronger effect = higher value. Put shortly: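 Growth of compound-exposed yeast (cln2 rad14 genotype) measured and expressed as inhibition relative to vehicle.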
A short description of test [5]: NCI Yeast Anticancer Drug Screen. Data for the bub3 strain (AID 167). Conditions: S. cerevisiae bub3 mutant strain, stronger effect = higher value. The method in brief: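 Part of a panel of yeast mutants defective in DNA damage repair or cell cycle regulation. Each strain is grown with compound, and inhibition is calculated relative to solvent-treated cultures.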
A short description of test [6]: NCI Yeast Anticancer Drug Screen. Data for the mlh1 rad18 strain (AID 175). To be noted: S. cerevisiae mlh1 rad18 strain growth inhibition, stronger effect = higher value. Put shortly: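 In this whole-cell yeast screen, a strain with altered DNA damage repair is challenged with compound, and its growth is measured against matched vehicle-treated controls.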
[7] abbreviates: at 5.0 µM (retest, dose inferred, filed as 0.5).
The mark [8] stands for this setting: at 50.0 µM (retest, dose inferred, filed as 5.0).

`C=CCCCCCCCCC(=O)OCC=C`: the growth inhibition in test [1] (setting [7]) is 0%; in test [1] (setting [8]) it was 4%; in test [1] (at 50.0 µM), -2.1%; in test [2] (setting [7]), 6%; in test [2] (setting [8]) it was 3%; in test [2] (at 50.0 µM), -18.1%. For the same compound, the growth inhibition is 4% in test [3] (setting [7]); 9% in test [3] (setting [8]); 16.4% in test [3] (at 50.0 µM); 0% in test [4] (setting [7]); 0% in test [4] (setting [8]); 26.6% in test [4] (at 50.0 µM). Moreover, the growth inhibition in test [5] (setting [7]) was -3%; in test [5] (setting [8]), -4%; in test [5] (at 50.0 µM) it was 10.9%; in test [6] (setting [7]), -2%; in test [6] (setting [8]) it was -1%; in test [6] (at 50.0 µM), 9.2%.

Consider `O=C(c1ccccc1)c1[nH]c2ccccc2c(=O)c1-c1ccc([N+](=O)[O-])cc1`, for which the growth inhibition in test [1] (setting [7]) was -6%; in test [1] (setting [8]) it was 96% (active); in test [1] (at 50.0 µM) it was 97.6% (active); in test [2] (setting [7]), -9%; in test [2] (setting [8]), 98% (active); in test [2] (at 50.0 µM), 97.5% (active). Moreover, the growth inhibition is -16% in test [3] (setting [7]); 98% (active) in test [3] (setting [8]); 98.3% (active) in test [3] (at 50.0 µM); -13% in test [4] (setting [7]); 97% (active) in test [4] (setting [8]); 97.6% (active) in test [4] (at 50.0 µM). In addition, the growth inhibition in test [5] (setting [7]) is -8%; in test [5] (setting [8]) it was 96% (active); in test [5] (at 50.0 µM), 97.5% (active); in test [6] (setting [7]), 3%; in test [6] (setting [8]) it was 94% (active); in test [6] (at 50.0 µM), 98.3% (active).

On to `Ic1[nH]c(I)c(I)c1I`, for which the growth inhibition in test [1] (setting [7]) was 13%; in test [1] (setting [8]), 97% (active); in test [1] (at 50.0 µM), 95.2% (active); in test [2] (setting [7]), 16%; in test [2] (setting [8]), 98% (active); in test [2] (at 50.0 µM), 95% (active). Moreover, the growth inhibition was 10% in test [3] (setting [7]); 95% (active) in test [3] (setting [8]); 97% (active) in test [3] (at 50.0 µM); -2% in test [4] (setting [7]); 96% (active) in test [4] (setting [8]); 94.3% (active) in test [4] (at 50.0 µM). Moreover, the growth inhibition in test [5] (setting [7]) was 14%; in test [5] (setting [8]) it was 98% (active); in test [5] (at 50.0 µM) it was 96.7% (active); in test [6] (setting [7]) it was 11%; in test [6] (setting [8]) it was 95% (active); in test [6] (at 50.0 µM), 92.7% (active).

`Cc1oc2c(c1C(=O)c1ccccc1)C(=O)c1ccccc1C2=O`: the growth inhibition in test [1] (setting [7]) is 33%; in test [1] (setting [8]), 99% (active); in test [1] (at 50.0 µM), 88.2% (active); in test [2] (setting [7]) it was 19%; in test [2] (setting [8]) it was 99% (active); in test [2] (at 50.0 µM) it was 92.7% (active). The growth inhibition is 31% in test [3] (setting [7]); 99% (active) in test [3] (setting [8]); 93.2% (active) in test [3] (at 50.0 µM); 22% in test [4] (setting [7]); 98% (active) in test [4] (setting [8]); 92.8% (active) in test [4] (at 50.0 µM). Also, the growth inhibition is 39% in test [5] (setting [7]); 99% (active) in test [5] (setting [8]); 91.7% (active) in test [5] (at 50.0 µM); 25% in test [6] (setting [7]); 99% (active) in test [6] (setting [8]); 82% (active) in test [6] (at 50.0 µM).

Take `c1ccc(CN2CCC3(CC2)SSC2(CCN(Cc4ccccc4)CC2)S3)cc1`: the growth inhibition in test [1] (setting [7]) is 3%; in test [1] (setting [8]), 16%; in test [1] (at 50.0 µM), 53.7%; in test [2] (setting [7]) it was 2%; in test [2] (setting [8]), 23%; in test [2] (at 50.0 µM) it was 23.4%. In addition, the growth inhibition is 22% in test [3] (setting [7]); 67% in test [3] (setting [8]); 61.2% in test [3] (at 50.0 µM); 4% in test [4] (setting [7]); 8% in test [4] (setting [8]); 68.3% in test [4] (at 50.0 µM). Besides, the growth inhibition was 5% in test [5] (setting [7]); 43% in test [5] (setting [8]); 27.1% in test [5] (at 50.0 µM); 6% in test [6] (setting [7]); 32% in test [6] (setting [8]); 52% in test [6] (at 50.0 µM).

For the compound `CN(C)c1ccc(/C=C/c2nc3ccccc3[nH]2)cc1`, the growth inhibition in test [1] (setting [7]) is -2%; in test [1] (setting [8]) it was 89% (active); in test [1] (at 50.0 µM) it was 54%; in test [2] (setting [7]) it was -9%; in test [2] (setting [8]), 77% (active); in test [2] (at 50.0 µM), 56.8%. In addition, the growth inhibition was -3% in test [3] (setting [7]); 89% (active) in test [3] (setting [8]); 37.1% in test [3] (at 50.0 µM); -7% in test [4] (setting [7]); 67% in test [4] (setting [8]); 16.7% in test [4] (at 50.0 µM). Also, the growth inhibition in test [5] (setting [7]) is -10%; in test [5] (setting [8]), 54%; in test [5] (at 50.0 µM), 14.6%; in test [6] (setting [7]), -13%; in test [6] (setting [8]), 97% (active); in test [6] (at 50.0 µM), 80% (active).

For the compound `Cc1ccc(S(=O)(=O)CC2(Br)CCc3ccccc3C2=O)cc1` (stereo not given), the growth inhibition in test [1] (setting [7]) was 39%; in test [1] (setting [8]) it was 71% (active); in test [1] (at 50.0 µM) it was 74.8% (active); in test [2] (setting [7]), 31%; in test [2] (setting [8]), 15%; in test [2] (at 50.0 µM) it was 62.5%. Also, the growth inhibition in test [3] (setting [7]) is 40%; in test [3] (setting [8]), 74% (active); in test [3] (at 50.0 µM), 75.3% (active); in test [4] (setting [7]), 1%; in test [4] (setting [8]) it was 18%; in test [4] (at 50.0 µM) it was 38.6%. Besides, the growth inhibition was 12% in test [5] (setting [7]); 60% in test [5] (setting [8]); 42.5% in test [5] (at 50.0 µM); 23% in test [6] (setting [7]); 48% in test [6] (setting [8]); 54.8% in test [6] (at 50.0 µM).

For the compound `O=C(Nc1cccc(NC(=O)c2cc(=O)c3ccccc3o2)n1)c1cc(=O)c2ccccc2o1`, the growth inhibition was 34% in test [1] (setting [7]); 34% in test [1] (setting [8]); 62.6% in test [1] (at 50.0 µM); 13% in test [2] (setting [7]); 13% in test [2] (setting [8]); 14.9% in test [2] (at 50.0 µM). In addition, the growth inhibition in test [3] (setting [7]) was -4%; in test [3] (setting [8]), -4%; in test [3] (at 50.0 µM), 21.7%; in test [4] (setting [7]), 21%; in test [4] (setting [8]), 21%; in test [4] (at 50.0 µM), 24.2%. Moreover, the growth inhibition in test [5] (setting [7]) was 15%; in test [5] (setting [8]) it was 15%; in test [5] (at 50.0 µM) it was 58.5%; in test [6] (setting [7]), 24%; in test [6] (setting [8]), 24%; in test [6] (at 50.0 µM), 67.3%.

Consider `Clc1nn2nnnc2c2ccccc12`, for which the growth inhibition is -133% in test [1] (setting [7]); 87% (active) in test [1] (setting [8]); 80.2% (active) in test [1] (at 50.0 µM); -35% in test [2] (setting [7]); 82% (active) in test [2] (setting [8]); 81.2% (active) in test [2] (at 50.0 µM). Moreover, the growth inhibition in test [3] (setting [7]) is -46%; in test [3] (setting [8]), 65%; in test [3] (at 50.0 µM) it was 51.5%; in test [4] (setting [7]) it was -51%; in test [4] (setting [8]), 24%; in test [4] (at 50.0 µM), -31.6%. The growth inhibition in test [5] (setting [7]) is -51%; in test [5] (setting [8]) it was 77% (active); in test [5] (at 50.0 µM), 65%; in test [6] (setting [7]) it was -102%; in test [6] (setting [8]), 74% (active); in test [6] (at 50.0 µM) it was 73.8% (active).

`CC(C)c1ncc(-c2ccccc2)cc1-c1ccccc1`: the growth inhibition is -2% in test [1] (setting [7]); 93% (active) in test [1] (setting [8]); 95.7% (active) in test [1] (at 50.0 µM); -3% in test [2] (setting [7]); 96% (active) in test [2] (setting [8]); 97.5% (active) in test [2] (at 50.0 µM). Besides, the growth inhibition in test [3] (setting [7]) was -1%; in test [3] (setting [8]), 94% (active); in test [3] (at 50.0 µM) it was 97.7% (active); in test [4] (setting [7]) it was 2%; in test [4] (setting [8]), 86% (active); in test [4] (at 50.0 µM), 78.8% (active). In addition, the growth inhibition is 6% in test [5] (setting [7]); 95% (active) in test [5] (setting [8]); 98.5% (active) in test [5] (at 50.0 µM); -7% in test [6] (setting [7]); 95% (active) in test [6] (setting [8]); 96% (active) in test [6] (at 50.0 µM).
